# Measured values reported in PubChem BioAssay (NCI).
# Compounds without any hit were thinned out: in the full panel of roughly 79,000, 15% have a hit. Activity calls are given as the source filed them. Cut-off read from the data, not from the text of the source: active = growth inhibition above about 70%; inactive = the rest.
# Test: NCI Yeast Anticancer Drug Screen. Data for the sgs1 mgt1 strain (AID 161);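 note: 0% = growth of cultures given vehicle only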
# Conditions: S. cerevisiae sgs1 mgt1 strain, at 50.0 µM, stronger effect = higher value
# Procedure, shortened: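 Read-out: growth inhibition vs vehicle controls. Cells: mutant yeast strain deficient in DNA damage repair.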
row,SMILES,growth inhibition
1,CCOC(SCC)C(O)C(O)C(O)C(O)CO (stereo not given),20.4% (inactive)
2,c1ccc(OCCCCN2CCNCC2)cc1,14.3% (inactive)
3,O=C(O)c1ccccc1C(=O)OCC1CCCc2ccccc21 (stereo not given),41.5% (inactive)
4,CCOC(=O)c1c(N)n(-c2ccccc2)c(=S)n(-c2ccccc2)c1=O,-32.5% (inactive)
5,O=C1c2ccccc2C(=O)N1n1c(Cc2ccccc2)n[nH]c1=O,-41.5% (inactive)
6,COc1ccc(/C=C2\N=C(c3ccc(Cl)cc3)OC2=O)cc1Br,21.5% (inactive)
7,c1ccc(CCCC2Sc3cccc4cccc(c34)S2)cc1,-18.6% (inactive)
8,NCCSC(O)(C(F)(F)F)C(F)(F)F,3.05% (inactive)
9,Nc1ccc([N+](=O)[O-])cc1F,-9.85% (inactive)
10,CC(=O)N1CN2C(=O)CCC2c2cc(C)ccc21 (stereo not given),-2.65% (inactive)
11,CCCNCCCCC(C)Nc1cc(OC)cc2cccnc12 (stereo not given),-15.6% (inactive)
12,COC(=O)Nn1cc(C(C(C)=O)C(C)=O)c(C(C)=O)c1C,7.9% (inactive)
13,CC(C)C(N)C(=O)NC(C(=O)O)C(C)C (stereo not given),-4.3% (inactive)
14,O=C(O)c1ncn2c(=O)n(CCCl)nnc12,-15.8% (inactive)
15,CCCCc1c2c([n+]([O-])c3c1CCCC3)CCCC2,54.1% (inactive)
16,O=C(c1ccc(Cl)cc1Cl)C(CS(=O)(=O)O)CS(=O)(=O)O,-5.8% (inactive)
17,C=C1CC[C@H]2C(C)=CC[C@H]3C(=C)C(=O)O[C@@H]3[C@@H]12,-24.1% (inactive)
18,Nc1cc(C(=O)c2ccccc2C(=O)O)ccc1Cl,-8.3% (inactive)
19,O=C(/C=C(/Nc1ccccc1)c1ccccc1)c1ccccc1,8.9% (inactive)
20,Fc1cccc(C(Nc2nncs2)Nc2nncs2)c1,-1.7% (inactive)

row,SMILES,growth inhibition
1,COC(=O)C1(Cc2ccccc2)Cc2cc3c(cc2C1=O)CCC3 (stereo not given),8.5% (inactive)
2,CC(=O)CC(=O)Nc1cccc(C)c1C,15.3% (inactive)
3,c1ccc2c[n+](CCCC[n+]3ccc4ccccc4c3)ccc2c1,22.4% (inactive)
4,CCOC(=O)c1cc2nc3ccccn3c(=O)c2cc1N,0.85% (inactive)
5,CCCCCCCC/C=C\CCCCCCCC(=O)NCCN1CCCCC1,99.6% (active)
6,CC(C)CCC[C@@H](C)[C@H]1CC[C@H]2C3=CC=C4C[C@H](OC(=O)c5ccccc5)CC[C@]4(C)[C@H]3CC[C@]12C,11% (inactive)
7,O=C1Nc2ccccc2C12OCCS2 (stereo not given),17.2% (inactive)
8,Cc1ncc(CSCC(=O)O)c(N)n1,-5.05% (inactive)
9,Clc1ccc(CSCSCc2ccc(Cl)cc2)cc1,10.8% (inactive)
10,O=C(Oc1c(OC(=O)c2ccccc2)c2ccccc2c2ccccc12)c1ccccc1,7.85% (inactive)
11,O=c1[nH]cc(CS)c(=O)[nH]1,-7.95% (inactive)
12,COC(=O)c1cc2cc3ccccc3cc2cc1C(=O)OC,11.8% (inactive)
13,N#CCC(=O)c1ccc(N)cc1,2.2% (inactive)
14,CCOCCOCCOCOCCOCCOCC,8.4% (inactive)
15,CCN(CC)CCC(=O)N1C/C(=C/c2ccccc2)C(=O)/C(=C\c2ccccc2)C1,12.8% (inactive)
16,CC(C)(C)OC(=O)Cc1c[nH]c2ccccc12,-9.45% (inactive)
17,Cc1cc(C)c2cccc-2c(C)c1,-12.3% (inactive)
18,OC1OCc2cc3ccccc3cc21 (stereo not given),-8.35% (inactive)
19,COCCCNc1nc(N)c(C#N)c(C#N)c1C#N,2.85% (inactive)
20,CC(=O)OC1CCC2(C)C(=CCC3C2CCC2(C)C(/C(C)=N/NC(N)=O)CCC32)C1 (stereo not given),-0.1% (inactive)

# Test: NCI Yeast Anticancer Drug Screen. Data for the cln2 rad14 strain (AID 165);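 note: 0% = growth equal to vehicle treated cultures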
# Conditions: S. cerevisiae cln2 rad14 strain, at 50.0 µM, stronger effect = higher value
# Procedure, shortened: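 Test compounds were added to cln2 rad14 yeast cultures; inhibition of growth was then determined by comparison with vehicle treatment.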
row,SMILES,growth inhibition
1,CCOC(SCC)C(O)C(O)C(O)C(O)CO (stereo not given),-14.7% (inactive)
2,c1ccc(OCCCCN2CCNCC2)cc1,-10.1% (inactive)
3,O=C(O)c1ccccc1C(=O)OCC1CCCc2ccccc21 (stereo not given),-100% (inactive)
4,CCOC(=O)c1c(N)n(-c2ccccc2)c(=S)n(-c2ccccc2)c1=O,14.6% (inactive)
5,O=C1c2ccccc2C(=O)N1n1c(Cc2ccccc2)n[nH]c1=O,-10.8% (inactive)
6,COc1ccc(/C=C2\N=C(c3ccc(Cl)cc3)OC2=O)cc1Br,5% (inactive)
7,c1ccc(CCCC2Sc3cccc4cccc(c34)S2)cc1,14.4% (inactive)
8,NCCSC(O)(C(F)(F)F)C(F)(F)F,-15.2% (inactive)
9,Nc1ccc([N+](=O)[O-])cc1F,-20.9% (inactive)
10,CC(=O)N1CN2C(=O)CCC2c2cc(C)ccc21 (stereo not given),7.8% (inactive)
11,CCCNCCCCC(C)Nc1cc(OC)cc2cccnc12 (stereo not given),-21.1% (inactive)
12,COC(=O)Nn1cc(C(C(C)=O)C(C)=O)c(C(C)=O)c1C,-35.6% (inactive)
13,CC(C)C(N)C(=O)NC(C(=O)O)C(C)C (stereo not given),-19.5% (inactive)
14,O=C(O)c1ncn2c(=O)n(CCCl)nnc12,-27.8% (inactive)
15,CCCCc1c2c([n+]([O-])c3c1CCCC3)CCCC2,-11.2% (inactive)
16,O=C(c1ccc(Cl)cc1Cl)C(CS(=O)(=O)O)CS(=O)(=O)O,-49.4% (inactive)
17,C=C1CC[C@H]2C(C)=CC[C@H]3C(=C)C(=O)O[C@@H]3[C@@H]12,-3.9% (inactive)
18,Nc1cc(C(=O)c2ccccc2C(=O)O)ccc1Cl,6.65% (inactive)
19,O=C(/C=C(/Nc1ccccc1)c1ccccc1)c1ccccc1,35.5% (inactive)
20,Fc1cccc(C(Nc2nncs2)Nc2nncs2)c1,-11.6% (inactive)

row,SMILES,growth inhibition
1,COC(=O)C1(Cc2ccccc2)Cc2cc3c(cc2C1=O)CCC3 (stereo not given),2.2% (inactive)
2,CC(=O)CC(=O)Nc1cccc(C)c1C,-1.7% (inactive)
3,c1ccc2c[n+](CCCC[n+]3ccc4ccccc4c3)ccc2c1,12.4% (inactive)
4,CCOC(=O)c1cc2nc3ccccn3c(=O)c2cc1N,-36.3% (inactive)
5,CCCCCCCC/C=C\CCCCCCCC(=O)NCCN1CCCCC1,97.8% (active)
6,CC(C)CCC[C@@H](C)[C@H]1CC[C@H]2C3=CC=C4C[C@H](OC(=O)c5ccccc5)CC[C@]4(C)[C@H]3CC[C@]12C,3.7% (inactive)
7,O=C1Nc2ccccc2C12OCCS2 (stereo not given),-7.4% (inactive)
8,Cc1ncc(CSCC(=O)O)c(N)n1,-9.05% (inactive)
9,Clc1ccc(CSCSCc2ccc(Cl)cc2)cc1,-40.9% (inactive)
10,O=C(Oc1c(OC(=O)c2ccccc2)c2ccccc2c2ccccc12)c1ccccc1,-1.7% (inactive)
11,O=c1[nH]cc(CS)c(=O)[nH]1,34% (inactive)
12,COC(=O)c1cc2cc3ccccc3cc2cc1C(=O)OC,-13.4% (inactive)
13,N#CCC(=O)c1ccc(N)cc1,13.9% (inactive)
14,CCOCCOCCOCOCCOCCOCC,7.25% (inactive)
15,CCN(CC)CCC(=O)N1C/C(=C/c2ccccc2)C(=O)/C(=C\c2ccccc2)C1,30.6% (inactive)
16,CC(C)(C)OC(=O)Cc1c[nH]c2ccccc12,-19.1% (inactive)
17,Cc1cc(C)c2cccc-2c(C)c1,-6.15% (inactive)
18,OC1OCc2cc3ccccc3cc21 (stereo not given),3.6% (inactive)
19,COCCCNc1nc(N)c(C#N)c(C#N)c1C#N,3.45% (inactive)
20,CC(=O)OC1CCC2(C)C(=CCC3C2CCC2(C)C(/C(C)=N/NC(N)=O)CCC32)C1 (stereo not given),-39.6% (inactive)
